High-throughput results as filed in PubChem BioAssay.
Cav3 T inh: Cav3.2 calcium influx blockers – cell-based, Fluo-4 calcium fluorescence, FDSS, MLSMR library, primary screen; Cav3.2-expressing cells; hits give low values; B-score at 10 µM; hit rate 4% among 100,000; AID 449739, 2010;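 active = single-dose well whose peak fluorescence ratio is a statistical outlier from its plate by either plate-standardised score or position-corrected B-score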
CD11b adhes enh: enhancers of CD11b/CD18 adhesion to fibrinogen, primary screen, K562 cells, luminescence | hit rate 0.07% among 93,000 | Integrin beta-2 (Homo sapiens) + Integrin alpha-M (Homo sapiens), P05107+P11215 | ATPlite luminescence | activation, % at 10 µM | AID 1499, 2009;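 active = 10 µM primary screen giving 50% or more activity, confirmed by 40% or more on retest at that dose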
Target sequence (P05107 whole entry, looked up, other chains not shown): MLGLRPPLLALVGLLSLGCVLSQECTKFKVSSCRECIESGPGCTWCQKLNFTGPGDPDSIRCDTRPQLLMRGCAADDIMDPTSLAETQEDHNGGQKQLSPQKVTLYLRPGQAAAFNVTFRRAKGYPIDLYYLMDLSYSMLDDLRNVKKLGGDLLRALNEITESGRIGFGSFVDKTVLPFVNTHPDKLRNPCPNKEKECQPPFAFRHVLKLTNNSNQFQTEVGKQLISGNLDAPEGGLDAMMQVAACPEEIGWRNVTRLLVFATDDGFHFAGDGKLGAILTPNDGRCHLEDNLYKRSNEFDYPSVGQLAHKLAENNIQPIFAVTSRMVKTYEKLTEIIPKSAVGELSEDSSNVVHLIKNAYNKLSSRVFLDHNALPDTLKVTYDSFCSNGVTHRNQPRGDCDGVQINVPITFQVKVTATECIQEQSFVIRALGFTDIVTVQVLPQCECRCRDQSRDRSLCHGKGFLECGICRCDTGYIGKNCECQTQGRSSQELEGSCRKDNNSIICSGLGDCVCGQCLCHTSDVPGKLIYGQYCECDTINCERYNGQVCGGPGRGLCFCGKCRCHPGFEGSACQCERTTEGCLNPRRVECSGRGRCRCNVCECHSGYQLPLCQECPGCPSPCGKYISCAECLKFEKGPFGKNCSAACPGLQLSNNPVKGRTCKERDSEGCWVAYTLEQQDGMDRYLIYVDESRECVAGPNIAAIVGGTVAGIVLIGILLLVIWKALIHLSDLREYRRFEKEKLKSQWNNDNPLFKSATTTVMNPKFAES
CD11b adhes inh: inhibitors of CD11b/CD18 adhesion to fibrinogen, primary screen, K562 cells, luminescence. ATPlite luminescence; Mn2+ added to activate the integrin. AID 1497, 2009. Integrin beta-2 (Homo sapiens) + Integrin alpha-M (Homo sapiens), P05107+P11215. inhibition, % at 10 µM. hit rate 0.54% among 93,000;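 active = primary inhibition of 50% or more at 10 µM, then 40% or more on retest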
E coli WT exp: growth inhibitors of wild-type E. coli, primary screen, strain BW25113, expanded library, OD600. OD600 absorbance. growth inhibition, % at 100 µM. hit rate 0.15% among 98,000. AID 710, 2007;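 active = growth inhibition above about 50% at one test dose, limit read from the data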;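 also: growth measured after 20 h incubation at 37 °C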
The depositor's hits bear a star; . = no result given. The full list was thinned out, with hits kept by preference.

SMILES	Cav3 T inh	CD11b adhes enh	CD11b adhes inh	E coli WT exp
CC[C@H]1CC2CN3CCc4c([nH]c5c([C@H]6C[C@H]7[C@H](CC)CN(C)[C@@H](Cc8c6[nH]c6ccccc86)[C@H]7C(=O)OC)c(OC)ccc45)C(C(=O)OC)(C2)C13	-3.8*	.	.	.
O=C(N/N=C/c1ccc(-c2ccc(S(=O)(=O)Nc3ncccn3)cc2)o1)c1cc2ccccc2cc1O	.	53*	-11	2
Cc1ccc2c(CC(=O)N3CCN(S(=O)(=O)c4ccc5c(c4)OCCO5)CC3)coc2c1	-5.6*	-1	1	-6
CCOC(=O)C1CCCN(CC(=O)Nc2c(C(=O)OC)[nH]c3ccc(Br)cc23)C1 (centres undefined)	-4.3*	0	4	-7
COc1ccc(Cl)cc1NC(=O)CN(C)C1CCCCC1	-1.4	2	-1	6
Cc1ccc(Cn2c(NCCc3ccccc3)nc3c2c(=O)n(C)c(=O)n3C)cc1	-0.25	2	-15	-3
COc1ccccc1N1CCN(C(=O)C(Sc2ccccc2)c2ccccc2)CC1 (centres undefined)	-4.6*	-5	9	-9
Cn1c(NCCc2ccccc2)cc(=O)n(C)c1=O	0.14	-4	4	-2
CCN1CC2=C(OC(N)=C(C#N)C2c2cccs2)/C(=C\c2cccs2)C1 (centres undefined)	-3.5*	0	-4	-3
CSc1nc2ccc(NS(=O)(=O)c3cccc(Cl)c3Cl)cc2s1	.	-5	83	.
c1ccc(Nc2ccccc2Nc2ccccn2)nc1	-0.53	.	.	11
CC1CCCCN1c1cc(C#N)c(C#N)cc1[N+](=O)[O-] (centres undefined)	0.21	-3	-10	3
O=C(Nc1ncc(Cc2cccc(Cl)c2)s1)c1ccc([N+](=O)[O-])cc1	.	6	72	.
CN(Cc1ccccc1)c1oc(-c2ccco2)nc1C#N	-4.2*	0	-3	7
COC(=O)C(Cc1cnc(Cl)s1)(C(=O)OC)c1ccc([N+](=O)[O-])cc1[N+](=O)[O-]	-0.52	-3	7	-1
COc1ccc(-n2c(O)c(Cc3ccccc3)c(=O)n3nc(-c4ccccc4)c(=O)cc23)cc1	0.85	.	.	.
CN(C)c1ccc(/C=C/C(O)=C2/C(=O)N(C)C3(C)CC2c2ccccc2O3)cc1 (centres undefined)	-6.2*	.	.	-7
O=C(c1ccco1)N1CCN(C(=O)c2ccc(COc3ccc4c(c3)CCC4)o2)CC1	-3.5	1	-7	-5
COc1ccc(-c2noc(CCC(=O)NCCCN3CCC(Cc4ccccc4)CC3)n2)cc1	-1.1	-4	61*	-2
CCOC(=O)c1c(C=O)c(C)n(Cc2ccccc2Cl)c1C	-3.2	0	11	2
O=C(c1ccco1)N1CCN(C(=O)c2ccc(COc3ccc(Cl)cc3Cl)o2)CC1	-5.8*	.	.	.
O=c1c2ccccc2nc(-c2ccccc2)n1Cc1ccco1	-0.22	-4	2	1
O=C(O)CCC(=O)Nc1ccc(S(=O)(=O)Nc2nccs2)cc1	0.0094	.	.	.
CCCCCCNS(=O)(=O)c1ccc(Cl)s1	-6.4*	2	-15	16
CCOC(=O)c1sc(NC(=O)c2cc(-c3ccccc3C)nc3ccccc23)c(C#N)c1C	-6.8*	-7	93*	2
SMILES	Cav3 T inh	CD11b adhes enh	CD11b adhes inh	E coli WT exp
Cc1ccc(S(=O)(=O)N2C(=O)CCC2C(=O)Nn2cnnc2)cc1 (centres undefined)	0.64	-4	-7	1
FC(F)Oc1ccc(/C=N/c2c(-c3ccc(OC(F)F)cc3)nc3n2CCS3)cc1	-0.42	.	.	.
COc1cccc(N(CC(=O)NCCSc2ccc(Cl)cc2)S(C)(=O)=O)c1	-5.5*	4	-50	-6
COc1ccc(NC(=O)CSc2nc(C)c3c(c2C#N)CCCC3)cc1	-0.72	0	0	-14
O=C(C1=C[C@H](C2CCCCC2)C[C@H](OCCCCO)O1)N1CCN(Cc2ccccc2)CC1	-0.0015	.	.	.
CC1Cc2ccccc2N1CC(=O)NCc1ccc2c(c1)OCO2 (centres undefined)	.	4	-2	.
O=[N+]([O-])c1cccc(S(=O)(=O)Nc2nc3ccccc3nc2Nc2cccc(S(=O)(=O)N3CCCCC3)c2)c1	.	4	98*	.
O=C(/C=C/c1ncc(C(F)(F)F)cc1Cl)OCc1ccccc1	-1.3	-5	27	-3
CCOC(=O)c1cccc(NC(=O)CSc2nnc(COc3ccccc3)n2CC)c1	-6.1*	-3	5	-6
Cc1cc(NC(=O)Cn2nnc3sc4c(c3c2=O)CCC(C(C)(C)C)C4)no1 (centres undefined)	-7.3*	1	5	1
